Each structure is given as a SMILES string. “And” between values parts separate entries of the source, which are not always exact repeats. Equal values may be shown once. Results filed as inconclusive are left out. Entries that show only a call come without a potency. Where a structure was tested more than once in an assay, its records may differ in their call. The source made the active and inactive calls. Calls follow the shape of the dose curve; as a rule, active = well fitted cell-killing curve with a large enough effect in the repeat runs; inconclusive = weak or mixed curves, or effect the other way; inactive = flat fitted curve, though single readings scatter.
Potency is read from the fitted curve at half-maximal effect.

A short description of this test: qHTS assay to identify small molecule agonists of the estrogen receptor beta (ER-beta) signaling pathway - cell viability counter screen (AID 1259380). Also: nearly all actives have a fitted effect of over 30% in size. The settings on record: ER-beta-bla HEK293T viability, CellTiter-Glo luminescence, 16 h; series mostly up to 92.4 µM. From the text: National Center for Advancing Translational Sciences [NCATS]
NIH Chemical Genomics Center [NCGC]
U.S. Environmental Protection Agency [EPA]
National Institutes of Environmental Health Sciences [NIEHS]
National Toxicology Program [NTP]
U.S. Food and Drug Administration [FDA]
Estrogen receptor (ER), a nuclear hormone receptor, plays an important role in development, metabolic homeostasis and reproduction. Two subtypes of ER, ER-alpha and ER-beta, have similar expression patterns with some uniqueness in both types. Endocrine disrupting chemicals (EDCs) and their interactions with steroid hormone receptors like ER causes disruption of normal endocrine function. To identify the compounds that activate ER signaling, an ER beta-UAS-bla GripTite cell line (Life Technologies, Madison, WI, USA) containing a beta-lactamase reporter gene under the control of an UAS response element was used to screen Tox21 10K compound library. The cytotoxicity of the Tox21 compound library against the ER-beta-bla cell line was tested in parallel by measuring the cell viability using CellTiter-Glo assay in the same wells.
Tox21 Assay Protocol Summary:
ER-beta-UAS-bla HEK293T cells were dispensed at 2,000 cells/5 uL of assay medium containing 2% charcoal stripped FBS per well into black wall/clear-bottom 1536-well plates using a Multidrop Combi (ThermoFisher Scientific, Waltham, MA) dispenser. After the assay plates were incubated at a 37C and 5% CO2 for 6 hr, 23 nL of compounds dissolved in DMSO, positive controls or DMSO only was transferred to the assay plate by a Pintool station (Kalypsys, San Diego, CA). The plates were incubated at 37C and 5% CO2 for 16 hr. Then 1 uL of LiveBLAzerTM B/G FRET substrate was added using a BioRAPTR FRD (Flying Reagent Dispenser, Aurora Discovery, San Diego, CA) and then the plates were incubated at room temperature for 2 hours, and fluorescence intensity was measured by an Envision plate reader (PerkinElmer, Shelton, CT). For cell viability readout that measures cytotoxicity, 4 uL/well of CellTiter-Glo reagent was added into the assay plates using a FRD. After 30 min incubation at room temperature, the luminescence intensity in the plates was measured using a ViewLux (PerkinElmer) plate reader.
On the technique in general: Quantitative high-throughput screening tests each substance at several concentrations.
Consider `c1ccc2c(c1)Oc1ccccc1S2`, for which the Potency result was “inactive”. The result for `OC(CCl)CCl` reads “inactive”; that for `O=C(Nc1ccc(Cl)cc1)Nc1ccc(Cl)c(Cl)c1`, 1.08 µM (active) and 2.17 µM (active); that for `CC(C)OB(OC(C)C)OC(C)C`, “inactive”. `C=C(C)C1CC=C(C)CC1` (stereo not given): the Potency entry is “inactive”. The result for `Nc1ccc(Nc2ccccc2)cc1` reads 24.3 µM (active). The result for `OC[C@H]1O[C@@H]2O[C@H]3[C@H](O)[C@@H](O)[C@@H](O[C@H]4[C@H](O)[C@@H](O)[C@@H](O[C@H]5[C@H](O)[C@@H](O)[C@@H](O[C@H]6[C@H](O)[C@@H](O)[C@@H](O[C@H]7[C@H](O)[C@@H](O)[C@@H](O[C@H]8[C@H](O)[C@@H](O)[C@@H](O[C@H]1[C@H](O)[C@H]2O)O[C@@H]8CO)O[C@@H]7CO)O[C@@H]6CO)O[C@@H]5CO)O[C@@H]4CO)O[C@@H]3CO` reads 61.3 µM (active) and inactive; that for `OC1CCCCCCCCCCC1`, “inactive”. The same measure for `CCC(C)c1ccccc1O` (stereo not given): “inactive”; for `CCCc1c(OCCCCc2nn[nH]n2)ccc(C(C)=O)c1O`: 68.6 µM (active); for `CCCCOCCOCCOCCO`: “inactive”.

For the molecule `CCOCCOCCO`, the Potency entry was “inactive”.

Consider `O=C(c1ccccc1)c1ccccc1O`, for which the Potency result was “inactive”. The same measure for `CC(C(=O)O)c1cccc(C(=O)c2ccccc2)c1` (stereo not given): “inactive”; for `CC(=O)c1ccccn1`: “inactive”; for `CC(C)=CCCC(C)CCO` (stereo not given): “inactive”. The same measure for `CN(C)CCC=C1c2ccccc2CCc2ccccc21`: 30.6 µM (active) and 26.6 µM (active). With `O=C(Nc1ccc([N+](=O)[O-])cc1Cl)c1cc(Cl)ccc1O`, the Potency is 8.63 µM (active) and 92 nM (active).

As to `CC(CCC(=O)O)(c1ccc(O)cc1)c1ccc(O)cc1`, the Potency result is “inactive”. Regarding `CC(=O)Oc1ccccc1C(=O)Nc1ncc([N+](=O)[O-])s1`, the Potency is 12.4 µM (active) and 7.5 µM (active). With `CC(=O)O[C@]1(C(C)=O)CC[C@H]2[C@@H]3C=C(Cl)C4=CC(=O)[C@@H]5C[C@@H]5[C@]4(C)[C@H]3CC[C@@]21C`, the Potency result is “inactive”. The result for `O=C(O)c1ccccc1Nc1cccc(C(F)(F)F)c1` reads 17.2 µM (active). As to `Nc1ccc(Cl)cc1Cl`, the Potency result is “inactive”. Turning to `Cc1cccc(C(=O)O)c1`, the Potency result was “inactive”. Regarding `O=C(OCc1ccccc1)c1ccccc1O`, the Potency result is “inactive”. Consider `c1ccc2cc(Nc3ccc(Nc4ccc5ccccc5c4)cc3)ccc2c1`, for which the Potency result is “inactive”.

As to `C=C(C)C(=O)OCCOC(=O)C(=C)C`, the Potency entry is “inactive”.

Turning to `O=c1oc(=O)c2cc3c(=O)oc(=O)c3cc12`, the Potency result was “inactive”. For the molecule `Brc1cc(Oc2cc(Br)c(Br)c(Br)c2Br)c(Br)c(Br)c1Br`, the Potency was 6.89 µM (active) and inactive. The same measure for `O=S(=O)(O)c1ccc(O)cc1`: “inactive”; for `CC(C)OC(=O)C(C)(C)Oc1ccc(C(=O)c2ccc(Cl)cc2)cc1`: “inactive”; for `COc1ccccc1/C=C/C=O`: 55.9 µM (active). The same measure for `c1ccc2c(c1)c1cccc3ccc4cccc2c4c31`: “inactive”; for `CN(C)CCN(Cc1cccs1)c1ccccn1`: “inactive”.

With `CCC(C)(O)CCCC(C)C` (stereo not given), the Potency entry was “inactive”. The same measure for `CCCC(=O)O`: “inactive”; for `CCCCC(CC)COP(=O)(OCC(CC)CCCC)OCC(CC)CCCC` (stereo not given): “inactive”. As to `c1ccncc1`, the Potency result was “inactive”. The result for `c1cc(-c2ccncc2)ccn1` reads “inactive”; that for `CCCCOCCOCCO`, “inactive”.

The values are drawn from PubChem BioAssay (Tox21).
